Measured values reported in PubChem BioAssay (NCATS).
Results filed as inconclusive are left out. The source made the active and inactive calls. Calls come from the whole dose curve; as a rule, active = well fitted inhibition curve with a large enough effect; inconclusive = small, poorly fitted or top-dose-only effect; inactive = flat fitted curve, though single readings scatter.

molecular target: Lysine-specific demethylase 5B (Homo sapiens) (UniProt Q9UGL1); assay: Optimization screen for KDM5B Histone Demethylases FDH coupled qHTS against the LOPAC library (AID 1347166); conditions: KDM5B demethylation, FDH-coupled NADH fluorescence (FDH is formaldehyde dehydrogenase); series mostly up to 57.5 µM
Sequence (Q9UGL1 whole entry, looked up): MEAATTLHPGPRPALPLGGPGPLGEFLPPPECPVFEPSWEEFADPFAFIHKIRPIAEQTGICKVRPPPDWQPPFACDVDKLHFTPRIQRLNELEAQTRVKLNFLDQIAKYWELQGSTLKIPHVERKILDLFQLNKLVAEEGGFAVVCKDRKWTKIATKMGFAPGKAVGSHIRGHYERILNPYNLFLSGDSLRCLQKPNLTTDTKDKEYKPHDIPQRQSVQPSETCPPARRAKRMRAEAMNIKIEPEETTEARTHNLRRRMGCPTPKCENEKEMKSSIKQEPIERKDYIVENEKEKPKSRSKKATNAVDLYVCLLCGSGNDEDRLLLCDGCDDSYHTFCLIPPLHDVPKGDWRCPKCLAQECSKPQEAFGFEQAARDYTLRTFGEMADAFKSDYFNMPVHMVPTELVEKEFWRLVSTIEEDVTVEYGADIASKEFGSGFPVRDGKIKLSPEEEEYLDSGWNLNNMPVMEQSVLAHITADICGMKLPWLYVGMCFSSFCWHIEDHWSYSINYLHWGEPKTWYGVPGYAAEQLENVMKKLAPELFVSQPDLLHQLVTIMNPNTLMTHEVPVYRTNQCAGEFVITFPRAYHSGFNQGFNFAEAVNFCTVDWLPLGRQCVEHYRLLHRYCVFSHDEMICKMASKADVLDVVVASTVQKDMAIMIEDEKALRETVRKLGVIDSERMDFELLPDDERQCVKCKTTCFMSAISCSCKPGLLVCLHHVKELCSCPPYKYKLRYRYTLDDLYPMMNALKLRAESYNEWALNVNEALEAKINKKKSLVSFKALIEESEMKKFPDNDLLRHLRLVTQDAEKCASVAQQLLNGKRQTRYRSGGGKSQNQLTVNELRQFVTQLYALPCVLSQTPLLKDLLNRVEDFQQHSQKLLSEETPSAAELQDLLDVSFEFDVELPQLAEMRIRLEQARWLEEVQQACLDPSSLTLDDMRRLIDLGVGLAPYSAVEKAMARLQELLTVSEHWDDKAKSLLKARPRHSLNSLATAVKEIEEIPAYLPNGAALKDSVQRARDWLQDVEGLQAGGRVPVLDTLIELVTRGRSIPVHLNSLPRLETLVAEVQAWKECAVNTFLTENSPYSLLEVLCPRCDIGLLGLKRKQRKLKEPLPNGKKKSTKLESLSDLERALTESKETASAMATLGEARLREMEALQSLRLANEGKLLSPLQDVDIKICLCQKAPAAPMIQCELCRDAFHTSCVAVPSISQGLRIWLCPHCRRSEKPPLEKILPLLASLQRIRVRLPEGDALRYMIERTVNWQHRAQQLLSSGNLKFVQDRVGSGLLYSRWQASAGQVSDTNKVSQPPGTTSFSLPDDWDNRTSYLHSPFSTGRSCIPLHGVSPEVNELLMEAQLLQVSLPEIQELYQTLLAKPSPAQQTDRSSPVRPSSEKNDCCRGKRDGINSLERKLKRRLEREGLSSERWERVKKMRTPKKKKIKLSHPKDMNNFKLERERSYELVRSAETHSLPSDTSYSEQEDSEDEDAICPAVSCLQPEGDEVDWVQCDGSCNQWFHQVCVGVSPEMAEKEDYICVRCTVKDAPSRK
Excerpt: Assay Submitter (PI): Qin Yan, Ph.D. (Yale University) and Xiaodong Cheng, Ph.D. (MD Anderson)
This project was funded as part of the NCI NEXT Program and Chemical Biology Consortium (CBC)
The histone demethylases, KDM5A and KDM5B catalyze the demethylation of lysine 4 on histone H3 (H3K4me3/2). They
are overexpressed in a variety of cancers and have been implicated in cancer cell growth, metastasis, drug resistance, and tumor growth. KDM5A is amplified and overexpressed in breast and gastric cancer; and is translocated in leukemia. While KDM5B is highly expressed in human mammary tumors and breast cancer cell lines, but not in normal adult breast tissue. Moreover, knockdown of KDM5B leads to upregulation of tumor suppressor genes, including BRCA1. The goal of this project is to employ qHTS to identify selective small molecule inhibitors of KDM5A/B demethylase activity to better understand the role of KDM5 in cancer and to develop novel therapies.
We employed an FDH-coupled assay previously reported by Sakurai et al. to monitor in vitro KDM5 demethylase activity. Compounds showing dose response inhibition are re-acquired, validated, and tested for non-specific interference with the formaldehyde dehydrogenase (FDH) counterscreen. True inhibitors are validated using an AlphaLisa secondary screen, which employs an H3K4(me2-1)-specific antibody to monitor demethylation of a biotin-tagged H3K4(me3) peptide substrate. Inhibitors are profiled against KDM4A and KDM6A AlphaLisa counterscreens to determine level of demethylase specificity; and against the TruHits counterscreen to eliminate non-specific inhibitory activity on the AlphaLISA detection method. Selective inhibitors identified from the primary and secondary screening are tested in cells using immunofluorescence to monitor global H3K4 tri-methylation as a measure of KDM5A/B inhibition. This assay is run against the NCGC Lopac collection of about 1,200 compounds to evaluate its amenability to quantitative High Throughput Screening (qHTS) platform.
Early Translation Branch (ETB)
National Center for Advancing Translational Sciences (NCATS), Rockville, MD
National Institute of Health (NIH), Bethesda, Maryland
[1] Sakurai, M et al. A miniaturized screen for inhibitors of Jumonji histone demethylases. Mol Biosyst. 2010 Feb;6(2):357-64. doi: 10.1039/b912993f. Epub 2009 Oct 8.
1536-well Black, solid bottom, medium binding assay plate is purchased from Greiner Bio-one. The enzymes (KDM5B) and substrate (H3K4me3/2) are provided by the principal investigators. The buffer for this assay is composed of 50mM HEPES at pH 7.5 with 0.01% Tween-20.
FDH coupled qHTS protocol:
Three microliter enzyme mix (buffer + 200nM KDM5BDeltaAP final concentration) is dispensed into the assay plate using the BioRAPTR Flying Reagent Dispenser (FRD; Beckton-Dickenson). Compound (at various final concentration) and control solution is pin transferred to the assay plate using the Kalypsys 1536-pin tool apparatus. The assay plate is incubated for 10 min at room temperature followed by addition of 1uL substrate mix (buffer + 100uM ascorbic acid, 50uM ferrous ammonium sulfate, 12.5uM H3K4Me3, 25uM a-ketoglutarate, 0.25 mM NAD+, 0.25 U/mL formaldehyde dehydrogenase using the FRD yielding a total reaction volume of 4 uL. Initial fluorescence (Read1) is detected using the PerkinElmer ViewLux plate reader equipped with 340 nm excitation and 450 nm emission filters. The final fluorescence (Read2) signal is obtained after 30 min of room temperature incubation. Delta RFU is calculated (Read2 - Read1) and is used to generated dose response curves

SMILES | outcome
CC(C)(C)NCC(O)c1ccccc1Cl (centres undefined) | inactive
C=C(C)[C@H]1CN[C@H](C(=O)O)[C@H]1CC(=O)O | inactive
Cc1ncsc1CCCl | inactive
CC(C)c1cccc(C(C)C)c1O | inactive
CC(C)N(CCC(C(N)=O)(c1ccccc1)c1ccccn1)C(C)C (centres undefined) | inactive
COc1ccc2c(c1OC)C(=O)O[C@H]2[C@@H]1c2cc3c(cc2CCN1C)OCO3 | inactive
CCC1(c2ccc(N)cc2)CCC(=O)NC1=O (centres undefined) | inactive
CN1C(=O)CCS(=O)(=O)C1c1ccc(Cl)cc1 (centres undefined) | inactive
O=P1(N(CCCl)CCCl)NCCCO1 (centres undefined) | inactive
O=c1[nH]oc2c1CCNC2 | inactive
O=C(CCCN1CCC2(CC1)C(=O)NCN2c1ccccc1)c1ccc(F)cc1 | inactive
O=C(O)CCCc1ccc(N(CCCl)CCCl)cc1 | inactive
CC(NC(C)(C)C)C(=O)c1cccc(Cl)c1 (centres undefined) | inactive
NCCc1ccc(O)cc1 | inactive
